Compound activity as filed in PubChem BioAssay.
HTR5A inv ctr: HTR5A inverse agonists in luminescence cell assay, primary screen, counter-screen for OPRM1-OPRD1 heterodimer inverse agonist project, full-deck HTS; 340,000 tested, 0.083% active; AID 504634, 2011; HTR5A cell line, inverse agonism; inhibition, % at 9.3 µM; in the data active = inhibition mostly above about 23%, no sharp cut-off; inactive = mostly below about 18%;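 note: 0% = cells with DMSO and 100% = no-cell wells with DMSO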
Target sequence (P47898 whole entry, looked up): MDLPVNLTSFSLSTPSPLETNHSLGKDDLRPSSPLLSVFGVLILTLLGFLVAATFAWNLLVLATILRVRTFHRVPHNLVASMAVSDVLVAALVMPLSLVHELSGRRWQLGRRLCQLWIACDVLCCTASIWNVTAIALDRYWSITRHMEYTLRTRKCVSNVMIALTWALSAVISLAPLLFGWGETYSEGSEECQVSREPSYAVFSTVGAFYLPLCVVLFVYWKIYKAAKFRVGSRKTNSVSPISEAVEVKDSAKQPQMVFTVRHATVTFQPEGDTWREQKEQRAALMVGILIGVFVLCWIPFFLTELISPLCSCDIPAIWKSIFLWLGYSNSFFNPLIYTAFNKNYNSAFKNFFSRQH
HTR5A ag: HTR5A agonists in luminescence cell assay, primary screen, counter-screen for OPRM1-OPRD1 heterodimer agonist project, full-deck HTS; activation, % at 9.3 µM; 5-hydroxytryptamine receptor 5A (Homo sapiens), P47898; cell-based; 340,000 tested, 0.61% active; in the data active = activation mostly above about 9.5%, no sharp cut-off; inactive = mostly below about 7.6%;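 note: 0% = cells with vehicle only and 100% = reference agonist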
OPRM1-OPRD1 ag: agonists of OPRM1-OPRD1 heterodimerization, primary screen, cell-based, luminescence. 340,000 tested, 0.3% active. activation, % at 9.3 µM. cells. Mu-type opioid receptor (Homo sapiens) + Delta-type opioid receptor (Homo sapiens), …; in the data active = activation above about 18%;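 note: 0% = vehicle-treated cells and 100% = reference agonist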
Bfl-1 A1 inh: caspase 3/7 activation in MEF A1-2A-BIM cells, primary screen, A1 inhibitor project, cell-based, luminescence, HTS; Caspase-Glo 3/7 luminescence, 3 h; percent of clofoctol response, vehicle zero; caspase activation, % (concentration not given with the values); 330,000 tested, 0.066% active; AID 2462, 2010;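 active = over half of replicate activation scores above 10%, or exactly half above 10 with the replicate mean above 10; inconclusive = replicate mean below 10 yet half the replicates above 10; inactive = over half of replicates below 10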
MOR-DOR inv ag: inverse agonists of MOR-DOR heterodimerization, primary screen, cell-based, luminescence; cell-based MOR-DOR heterodimer luminescence, inverse agonism; 340,000 tested, 0.21% active; Mu-type opioid receptor (Homo sapiens) + Delta-type opioid receptor (Homo sapiens), …; AID 504357, 2011; inhibition, % at 9.3 µM; in the data active = inhibition above about 22%, passing the limit was not always enough;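 note: 0% = cells with DMSO and 100% = wells without cells with DMSO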
* hit, by the source's call; u = inconclusive; x = no result given. The list is not random: actives were taken first. Their share in the collection is about 1.1%.

SMILES | HTR5A inv ctr | HTR5A ag | OPRM1-OPRD1 ag | Bfl-1 A1 inh | MOR-DOR inv ag
COc1ccc2c(c1)c(=O)c(C(=O)O)c(-c1ccc3c(c1)OCO3)n2C | 1.0 | -0.4 | -2.4 | 0.2 | 14.5
CCCCSc1ccc(NC(=O)c2cccnc2)cc1 | -11.7 | 11.9* | 0.4 | -3.1 | -2.3
O=C(N=Nc1c(O)[nH]c2ccc([N+](=O)[O-])cc12)c1cc(-c2ccccc2Cl)nc2ccccc12 | 4.6 | 3.4 | -1.8 | 48.3* | 8.9
NCCCC[C@H]1CNC(=O)C(=O)N1CCc1cccc2ccccc12 | -1.9 | 4.3 | -1.4 | 0.5 | 8.1
COc1ccc(NC(=O)C(=O)N/N=C\c2ccc(CNC(=O)C(=O)Nc3ccc(C)c(C)c3)o2)c(OC)c1 | x | x | x | 23.6* | x
CC(=O)Nc1nc(-c2cccs2)cs1 | 5.1 | -0.8 | -2.7 | -2.5 | 15.2
Nc1nc(Cl)cc(N2CCC(c3cc(-c4ccc(Cl)cc4)n[nH]3)CC2)n1 | -12.1 | 14.0* | 6.4 | -0.3 | -33.4
NC(=O)CCCn1c(C(=O)c2ccc(Cl)cc2)c2ccc([N+](=O)[O-])cc2[n+]1[O-] | -26.8 | 10.6 | 2.0 | -0.6 | -11.0
O=C(NC(C(=O)c1ccccc1)N1CCOCC1)c1cccs1 (centres undefined) | -26.1 | 12.5* | 1.1 | 0.0 | -6.6
CCOC(=O)C1CCN(S(=O)(=O)c2cn(C)cn2)CC1 | 7.6 | -3.1 | -3.4 | -1.2 | 17.3
CCCCC(=O)OCc1nc2ccccc2s1 | 18.6 | -0.3 | 0.8 | -0.4 | -3.5
Cc1cccc(NC(=O)C(=O)NCCc2c[nH]c3ccccc23)c1C | -8.8 | 14.3* | -0.8 | 0.2 | 4.0
COc1ccc(C2=NN(C(=O)CSc3ncccn3)C(c3ccc(C)cc3)C2)cc1 (centres undefined) | -10.0 | 8.2 | 1.7 | 0.1 | -8.7
C=CCn1c(SCC(=O)NC2CC2)nc2ccccc2c1=O | 1.2 | -0.5 | -2.7 | 0.1 | 10.6
O=C(Nc1nc(-c2cccs2)cs1)c1ccc(Cl)s1 | -41.5 | 13.9* | 5.1 | -1.2 | -26.0
CC1CCCCC12NC(=O)N(CC(=O)N(C)Cc1nc3ccccc3c(=O)[nH]1)C2=O (centres undefined) | -3.2 | 3.7 | -2.7 | 0.2 | 10.5
CCCNC(=O)Cc1c(OC)ccc2cc(Br)ccc12 | -45.7 | 13.4* | 3.1 | 0.9 | -17.8
Cc1cc(N2CCN(S(=O)(=O)c3ccc4c(c3)OCCO4)CC2)n2ncnc2n1 | -14.9 | 0.1 | -2.7 | 0.3 | 14.7
CC1CCN(c2nc3nonc3nc2Nc2ccc(F)cc2)CC1 | 12.0 | 2.0 | 5.4 | -0.6 | -24.4
C=CCC1CCC/C(=N\NS(=O)(=O)c2ccc(C)cc2)C1 (centres undefined) | -49.1 | 13.4* | 0.4 | 0.5 | -2.3
S=C(NCc1ccncc1)Nc1cccc(Cl)c1 | -2.8 | 2.9 | 0.0 | 0.7 | 0.1
COc1ccccc1-c1nc(SCC(=O)O)n[nH]1 | -5.3 | -1.3 | 1.2 | -0.1 | -7.3
N#C/C(=C(\O)Cc1ccccc1)c1nc2ccccc2[nH]1 | -7.1 | 0.4 | -2.5 | -0.2 | 10.5
COC(=O)CCC(=O)c1oc2ccc(Br)cc2c1N | -25.9 | 11.7* | -2.8 | -0.4 | 12.8
Cc1cc(C)cc(OCC(=O)OC/C(O)=C(\C#N)c2nc3ccccc3[nH]2)c1 | -20.2 | 23.2* | 39.8* | 0.5 | -211.4
SMILES | HTR5A inv ctr | HTR5A ag | OPRM1-OPRD1 ag | Bfl-1 A1 inh | MOR-DOR inv ag
CCN=c1sc(C(=O)OC)cc(=O)n1CC | 0.1 | 10.5* | -0.9 | 0.4 | 5.3
O=C(/C=C/c1c(F)cccc1Cl)NCCCN1CCOCC1 | -25.9 | -2.1 | -3.0 | 1.9 | 15.5
O=C(Nc1ccc(CSc2ccccc2)cc1)c1ccccc1 | -4.4 | 1.6 | 3.5 | -8.0 | -18.5
Cc1sc2nc(CN3CCN(c4ccc(O)cc4)CC3)[nH]c(=O)c2c1C | -38.5 | 12.2* | -0.9 | 1.4 | 4.7
O=C(NCCNC(=O)c1cccnc1)c1ccc(Br)cc1 | 13.2 | -5.2 | 1.6 | -0.4 | -6.7
COc1ccc(C(=O)c2sc3nc(-c4ccccc4)ccc3c2N)cc1OC | -10.0 | 17.8* | 9.7 | 0.1 | -57.7
Cc1cc(NC(=O)COC(=O)c2oc3c(ccc4ccccc43)c2C)no1 | -0.7 | 0.2 | 5.3 | u | -30.0
CC(=O)Nc1ccc(NC(=O)C(C)OC(=O)c2ccc(OCc3c(C)noc3C)cc2)cc1 (centres undefined) | 8.3 | 0.8 | -0.8 | 0.1 | 4.3
O=C(COC(=O)C1CC1)NC(=O)NCc1ccccc1 | 2.9 | -1.1 | -1.1 | 0.8 | 5.4
CCN(CC)C1=N/C(=C\c2ccc(OC)cc2)C(=O)N1c1ccccc1 | 6.6 | 4.5 | -0.4 | 0.0 | 2.6
COc1ccc(CN2C(=O)C(C)Nc3ncnc(N4CCN(c5ccccc5)CC4)c32)cc1 (centres undefined) | 41.9* | -13.3 | -11.0 | 0.0 | 50.4*
O=C(c1ccc(S(=O)(=O)c2ccc(Cl)cc2)cc1)N1CCOCC1 | 6.8 | -2.6 | -1.3 | 1.5 | 7.3
Cc1ccc2c(c1)COc1c3ccc(C(=O)N[C@@H](C)CO)cc3nn1-2 | -13.9 | 13.9* | -1.6 | -1.7 | 9.3
CCOc1ccccc1N=CC1=C(O)CC(c2ccccc2)CC1=O (centres undefined) | -32.8 | 12.6* | -1.3 | -0.2 | 6.1
COc1ccc2oc(C(=O)CCC(=O)O)c(N)c2c1 | 18.6 | 0.2 | 1.6 | -0.1 | -9.5
O=C(O)c1ccc(NC2=C/C(=N/S(=O)(=O)c3ccccc3)c3ccccc3C2=O)cc1 | 25.3 | -2.6 | 28.2* | x | -144.4
O=C(Nc1ccc([N+](=O)[O-])cc1)c1nc[nH]c1C(=O)NC1CCCCC1 | 4.5 | -1.8 | 0.6 | 47.4* | -3.0
COc1ccc(-c2ccc3c(N)c(C(=O)c4ccc(OC)c(OC)c4)sc3n2)cc1 | 8.4 | 10.1 | 13.5 | -0.1 | -72.9
CCCCNC(=O)Cc1c(OC)ccc2cc(Br)ccc12 | 33.6 | 5.5 | -0.7 | -0.1 | 3.8
CCN(c1ccccc1)S(=O)(=O)c1ccc2c(c1)CCCN2C(C)=O | 15.4 | 10.8* | -1.1 | -0.6 | 5.5
CCOc1ccc(CC(=O)Nc2sc(Cc3ccccc3)cc2C(N)=O)cc1OCC | -49.5 | 9.6* | 2.4 | 0.7 | -13.8
COc1ccc(CNc2nc(NCc3ccc(OC)c(OC)c3)n(C(=O)c3cccs3)n2)cc1OC | -22.2 | 14.2* | 1.5 | 1.1 | -8.5
COc1ccc(C)c2sc(N(CCCN(C)C)C(=O)c3ccc(S(=O)(=O)N4CCc5ccccc5C4)cc3)nc12 | -18.5 | 21.4* | 30.4* | 0.8 | -148.2
Cc1ccccc1OCCc1c(C)[nH]c(=S)[nH]c1=O | -3.4 | 12.3* | -4.6 | -0.5 | 21.9
CCOC(=O)c1ccc(N=c2scc(C)n2CC)cc1 | -35.6 | 12.9* | -0.1 | 0.3 | 1.0
